Data published in PMC4336329 (PLoS ONE, 2015).
About 14,000 (4.5%) of roughly 310,000 compounds showed an effect of 50% or more. The effect is printed as a negative number. Many of the other results were omitted from the sample, so strong results are more common in it than they were.

Target: human ether-à-go-go-related gene (hERG) potassium channel (human, UniProt Q12809)
Assay: primary screen, population patch clamp on CHO cells stably expressing hERG; higher = less effect of the substance
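Note: peak tail current of the secondary pulse compared with the same well before compound.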

human ether-à-go-go-related gene (hERG) potassium channel, sequence (Q12809 whole entry, looked up): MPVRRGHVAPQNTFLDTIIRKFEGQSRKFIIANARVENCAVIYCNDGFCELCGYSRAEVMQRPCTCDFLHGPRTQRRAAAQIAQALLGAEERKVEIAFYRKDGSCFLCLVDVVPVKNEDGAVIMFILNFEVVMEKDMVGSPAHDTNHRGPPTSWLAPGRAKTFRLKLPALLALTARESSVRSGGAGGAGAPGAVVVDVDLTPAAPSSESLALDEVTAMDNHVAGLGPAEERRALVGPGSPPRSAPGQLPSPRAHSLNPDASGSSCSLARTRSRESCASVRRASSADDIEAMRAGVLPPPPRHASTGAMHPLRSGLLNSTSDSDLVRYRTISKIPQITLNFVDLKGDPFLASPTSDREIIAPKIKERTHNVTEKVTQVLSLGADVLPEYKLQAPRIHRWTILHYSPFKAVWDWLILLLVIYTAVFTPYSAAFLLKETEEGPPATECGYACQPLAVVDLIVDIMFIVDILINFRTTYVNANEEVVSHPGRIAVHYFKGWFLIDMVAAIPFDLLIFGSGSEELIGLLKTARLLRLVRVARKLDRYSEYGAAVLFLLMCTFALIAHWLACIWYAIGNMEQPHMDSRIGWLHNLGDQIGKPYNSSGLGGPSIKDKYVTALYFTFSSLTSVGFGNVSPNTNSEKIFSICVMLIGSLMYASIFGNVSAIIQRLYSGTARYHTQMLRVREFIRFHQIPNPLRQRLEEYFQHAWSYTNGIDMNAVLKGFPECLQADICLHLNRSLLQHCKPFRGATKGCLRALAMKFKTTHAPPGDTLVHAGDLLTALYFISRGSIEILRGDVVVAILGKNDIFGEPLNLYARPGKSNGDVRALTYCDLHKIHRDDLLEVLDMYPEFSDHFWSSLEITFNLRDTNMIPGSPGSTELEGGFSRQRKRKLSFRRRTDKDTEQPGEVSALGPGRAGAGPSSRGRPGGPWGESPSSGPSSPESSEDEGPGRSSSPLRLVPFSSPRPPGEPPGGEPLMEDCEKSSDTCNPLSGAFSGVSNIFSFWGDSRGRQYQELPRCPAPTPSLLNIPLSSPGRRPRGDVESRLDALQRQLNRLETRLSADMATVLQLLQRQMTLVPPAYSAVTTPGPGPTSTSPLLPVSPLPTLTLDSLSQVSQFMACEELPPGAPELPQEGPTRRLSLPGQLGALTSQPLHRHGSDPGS

| Compound | hERG current change (%, negative = inhibition) at 10uM [%] |
| --- | --- |
| CCc1cc2c(N3CCN(c4nnc(CC)s4)CC3)ncnc2s1.Cl | -67.6 |
| COc1ccc(CN(C(=O)c2cccs2)c2nccs2)cc1OC | -10.9 |
| O=c1cc(CSc2ccc(Cl)cc2)nc(-c2ccccc2)[nH]1 | -59.7 |
| CCN(CC)S(=O)(=O)c1ccc(N2CCCC2)c(NC(=O)Cc2cc(OC)c(OC)c(OC)c2)c1 | -8.43 |
| Cc1ccc(CNC(=O)C2CCC(=O)N(CCc3ccccn3)C2)s1 (stereo not drawn) | 2.53 |
| CCc1ccc(OCc2nnc(SCC(=O)Nc3cccc(C(=O)N4CCOCC4)c3)o2)cc1 | -61.4 |
| c1ccc2c(c1)ncn2-c1ccc(-c2ccnc3ncnn23)cc1 | -68 |
| COc1ccc(-n2cc(-c3ccc(OC)c(OC)c3)[nH]c2=S)cc1 | 6.1 |
| COc1ccc(NC(=S)N(CCCN2CCC(C)CC2)Cc2cccs2)cc1Cl | -73.1 |
| O=S1(=O)CCO[C@H]2Cc3ccccc3[C@H]2N1Cc1cccc(Cl)c1 | -28.4 |
| Fc1ccccc1Cc1noc(CN2CCN(C/C=C/c3ccccc3)CC2)n1 | -74 |
| COc1c(C)cc(C(=O)C2CCCN(Cc3cccc(C)n3)C2)cc1C (stereo not drawn) | -48.7 |
| CN(C)S(=O)(=O)c1cccc(C(=O)N(Cc2ccc(F)cc2)Cc2ccco2)c1 | -52.3 |
| COC(=O)c1sccc1NC(=O)CN1CCN(c2ccc(F)cc2)CC1 | 6.89 |
| CC1(C)Cc2nc3oc4c(SCC(N)=O)ncnc4c3cc2CO1 | 4.95 |
| O=C(NCc1n[nH]c(=S)n1-c1ccc(Cl)c(Cl)c1)c1ccc(S(=O)(=O)N2CCOCC2)cc1 | 14.5 |
| O=c1[nH]nc(Cc2ccccc2)c2ccccc12 | 4.16 |
| CC(=O)Nc1ccc(NC(=O)c2ccc(N(Cc3ccccc3C)S(C)(=O)=O)cc2)cc1 | -7.68 |
| Clc1ccc(OCCCNCc2ccccc2)c2ccccc12.O=C(O)C(=O)O | -1.92 |
| CCCOc1ccc(/C=N/NC(=S)Nc2ccccc2[N+](=O)[O-])c(O)c1 | 24.3 |
| C/C(=N/NC(=O)CN1CCN(S(=O)(=O)c2ccc(C)cc2)CC1)c1cccc(O)c1 | -15 |
| Cc1ccc(N2CC(C(=O)N3CCc4ccccc4C3)CC2=O)cc1 (stereo not drawn) | -44.5 |
| CCCCNC(=O)CSc1nc2cc3c(cc2c(=O)n1CCCN(CC)CC)OCO3 | -62.6 |
| COc1cccc(C2CC(=O)C3=C(C2)Nc2ccccc2N(C(=O)CCC(=O)O)C3c2ccc(F)cc2)c1 (stereo not drawn) | 5.1 |

| Compound | hERG current change (%, negative = inhibition) at 10uM [%] |
| --- | --- |
| O=S(=O)(CCN1CCOCC1)c1ccc(OC(F)(F)F)cc1 | 2.9 |
| CCCCC(=O)Nc1ccc(NC(=S)NC(=O)CC)cc1OC | -0.84 |
| S=c1[nH]nc(COc2ccc(Cl)cc2Cl)n1-c1ccccc1 | 19.1 |
| CN1CCCN(C(=O)c2ccc(Br)s2)CC1 | -14.5 |
| COC(=O)c1ccc2nc(C)cc(Nc3ccc(N(C)C)cc3)c2c1.Cl | -67.1 |
| Cl.c1ccc2c(N3CCOCC3)c3c(nc2c1)CCC3 | -35.2 |
| Clc1ccc2c(c1)-c1nnc(Br)n1-c1ccccc1S2 | -52.5 |
| CC(C)c1nc(-c2ccc([N+](=O)[O-])cc2)cs1 | 1.87 |
| COc1cccc(/C=C2/C(=O)NN(c3ccc(C)c(C)c3)C2=O)c1 | -3.01 |
| O=C(COc1ccc([N+](=O)[O-])cc1)Nc1ccc(N2CCN(C(=O)c3ccco3)CC2)cc1 | 6.27 |
| COc1ccc(Cn2nnnc2C(c2ccc3ncccc3c2)N2CCN(C3CCCCC3)CC2)cc1 (stereo not drawn) | -82.8 |
| Cc1c(Cl)cccc1NC(=O)CSc1nc(=O)n(CCCN2CCOCC2)c2c1CCC2 | -47.1 |
| Cc1ccc(C(=O)n2nnc3ccccc32)cc1 | 7.37 |
| O=C(O)CSc1ncnc2sc(-c3ccccc3)cc12 | 23.6 |
| CC(=O)Nc1ccc(Br)cc1C(=O)C(=O)O | -2.93 |
| O=C1NC(Cc2c[nH]c3ccccc23)C(=O)N1CCOc1ccccc1 (stereo not drawn) | -22.7 |
| CC(=O)n1cc([C@@H]2C=C(C(=O)N3CCOCC3)O[C@H](OCc3ccc(CO)cc3)C2)c2ccccc21 | -74.8 |
| Cc1noc(C)c1S(=O)(=O)N(CC(=O)N1CCn2c1nc1ccccc12)c1ccc(C(C)C)cc1 | -14.9 |
| Cc1ccccc1NC(=O)NC1(C(=O)NCC2CCCO2)CCCCC1 (stereo not drawn) | 17.5 |
| Cc1ccc(-n2[nH]c(C)c(C=NCc3ccncc3)c2=O)cc1 | -54.5 |
| O=C1NC(=S)N/C1=C/c1cccn1-c1ccc([N+](=O)[O-])cc1 | 12.8 |
| OC(COC(c1ccccc1)c1ccccc1)CN1CCCCC1 (stereo not drawn) | -62.9 |
| CCNc1nc2nc3ccc(C)cn3c(=O)c2cc1C(=O)NCC1CCCO1 (stereo not drawn) | -70.6 |
| O=[N+]([O-])c1ccc(N2CCN(c3ccc(F)cc3)CC2)cn1 | -48.7 |

| Compound | hERG current change (%, negative = inhibition) at 10uM [%] |
| --- | --- |
| COc1ccc(CN2CCC(C(=O)N3CCN(c4ccccc4F)CC3)CC2)cc1OC | -37 |
| COCC1CCN(C(=O)c2oc3c(F)cccc3c2C)C1 (stereo not drawn) | 0.639 |
| COc1ccc(CN2CCN(C(=O)CCC(=O)Nc3nnc(CC(C)C)s3)CC2)cc1F | -17.9 |
| c1ccc2sc(SCSc3nc4ccccc4s3)nc2c1 | 15.8 |
| COCCn1c(SCC(=O)N(C(C)C)C(C)C)nnc1-c1cc2ccccc2cc1O | -15.8 |
| CCOC(=O)c1ccc(NC(=O)CN2C(=O)NC3(CCCCCCC3)C2=O)cc1 | -7.35 |
| O=C(NCC1(N2CCCCC2)CCCCC1)c1cccc(S(=O)(=O)Nc2ccc(F)cc2)c1 | -64 |
| CCn1c(Cc2ccccc2)nnc1SCC(=O)Nc1nc(C)c(C)s1 | 9.3 |
| COc1ccccc1C(=O)N/C(=C\c1ccccc1)C(=O)NCc1ccco1 | -38.1 |
| Brc1c(-c2ccccc2)nc2n1Cc1ccccc1-2 | 21.8 |
| Cl.OC(COCc1cccs1)CN1CCCCCC1 (stereo not drawn) | -21.9 |
| CCCN(CCC)CCNC(=O)C1CCN(Cc2nc(-c3ccc(Cl)cc3)oc2C)CC1 | -60.6 |
| COc1cc(NC(=O)CN2C(=O)NC(c3ccccc3)(c3ccccc3)C2=O)cc(OC)c1 | 5.79 |
| CCCCOc1ccc(C(=O)N(CC)CC(=O)NCc2cccs2)cc1 | -19.1 |
| N#Cc1c(C(F)(F)F)cc(-c2ccccc2)nc1SCC(=O)N1CCOCC1 | -8.28 |
| COc1ccc(S(=O)(=O)N2CCc3ccccc32)cc1C(=O)N1CCOCC1 | -0.239 |
| CCOC(=O)CSCC(=O)N1N=C(c2cccs2)CC1c1ccc(F)cc1 (stereo not drawn) | -34.1 |
| COc1ccccc1NC(=O)Nc1nc(CC(=O)NCc2cccnc2)cs1 | -13.3 |
| CSc1cccc(NC(=O)C2CCN(S(=O)(=O)c3cnc[nH]3)CC2)c1 | 9.39 |
| CCOc1ccccc1-n1c(CN2CCN(C(=O)c3ccco3)CC2)nc2ccccc2c1=O | -26.2 |
| COc1ccc(C(=O)CC(=O)Nc2ccc([N+](=O)[O-])cc2)cc1 | -1.39 |
| COC(C(=O)Nc1ccc(S(=O)(=O)Nc2c(C)cccc2C)cc1)c1ccccc1 (stereo not drawn) | -74.6 |
| CC(c1ccccc1)N1CCC(CNC(=S)Nc2cccc(Cl)c2)C1 (stereo not drawn) | -29.2 |
| CCC(C)N1C(=O)C2C(C(=O)Nc3cccc(OC)c3)C3C=CC2(O3)C1C(=O)NC1CCCCC1C (stereo not drawn) | -6.83 |

| Compound | hERG current change (%, negative = inhibition) at 10uM [%] |
| --- | --- |
| Cc1scc(C(=O)N/N=C/c2ccco2)c1C | 2.52 |
| C=CCSC(CC)(CC)C(N)=O | 3.1 |
| COc1cc(/C=C2\C(=O)N(CCC#N)N=C2C)ccc1OCC(=O)Nc1ccccc1 | -7.3 |
| COc1ccc(OC)c(/C=N/NC(=O)CSc2nnc(C)n2-c2ccccc2)c1 | -12.4 |
| COc1cc(N2C(=O)c3ccccc3C2=O)c(Cl)cc1C(=O)OCC(=O)N(C)C | -28.5 |
| COC(=O)c1ccsc1NC(=O)CN1CCN(Cc2ccc3c(c2)OCO3)CC1 | -78.4 |
| Cc1cccn2c(CN[C@@H]3CCCC[C@H]3c3ccccc3)c(C(=O)N3CCOCC3)nc12 | -12.9 |
| CCOc1c(Cl)cc(CNc2ccc(S(N)(=O)=O)cc2)cc1OC | -3.11 |
| Cc1cc(C)nc(N/C(=N\S(=O)(=O)Cc2ccccc2)Nc2cccc(Cl)c2C)n1 | -3.72 |
| COc1cccc(CN(C(=O)Cn2nnc(-c3ccccc3F)n2)C(C(=O)NC(C)(C)C)c2ccncc2)c1 (stereo not drawn) | -18.7 |
| C=CCNCCCCOc1ccc(OCc2ccccc2)cc1.O=C(O)C(=O)O | -42.1 |
| COc1ccc(-c2csc(NC(=O)CN3C(=O)CCC3=O)n2)cc1OC | 11.4 |
| CCN(CC(=O)NCc1cccs1)S(=O)(=O)c1c(F)cccc1F | 0.594 |
| O=C(CN1CCC(n2nnc3cc(F)ccc32)CC1)NC1CCCCC1 | -32.8 |
| OC(c1ccc(F)cc1)(c1ccc(F)cc1)[C@@H]1CCCN1 | 7.57 |
| COc1ccc(N2CCN(C(=O)CCNC(=O)Cn3ccc4ccccc4c3=O)CC2)cc1 | -8.61 |
| O=C(O)C(=O)O.c1ccc(-c2ccccc2OCCCN2CCCCCC2)cc1 | -80.1 |
| Cl.O=C(COc1ccc(Cl)cc1)NCCN1CCCC1 | -40 |
| O=C(O)C(=O)O.OCCNCCCCOc1ccc(OCc2ccccc2)cc1 | -32.1 |
| COc1ccc(C(=O)C2CCCN(C(=O)Cn3nc(C)cc3C)C2)cc1F (stereo not drawn) | -17.4 |
| Cc1cc(C)c(S(=O)(=O)Nc2nccs2)c(C)c1 | 0.875 |
| CN(C)c1nc(Nc2ccccc2)nc(N(C)C)n1 | 8.3 |
| O=C(c1cccc(F)c1)N1CCCN(C(=O)c2cccc(F)c2)CC1 | -6.95 |
| Clc1cc(Cl)cc(Nc2ncn[nH]2)c1 | -8.8 |
